High-throughput results from PubChem BioAssay.
Compounds with a hit are over-represented: about 2.3% of the library has one in this group of screens.
M1 PAM parental – nonselective calcium activators in parental CHO-K1 cells, primary screen, counter-screen for M1 PAM project, cell-based, Fluo-8 calcium fluorescence, full deck, 1536-well | ATP EC20; 0% at ATP EC20, 100% at ATP max | activation, % at 3 µM | hit rate 0.02% among 360,000;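 active = activation above the run cutoff, the mean activation of all test compounds plus 3 SD, cut at about 40% in these data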;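 note: peak over basal fluorescence ratio in a 140 s read after ATP addition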
CHRM1 agonist – human M1 muscarinic receptor agonists, primary screen, Fluo-8 calcium fluorescence, CHO-K1 cells, HTS. Muscarinic acetylcholine receptor M1 (Homo sapiens), P11229. CHO-K1 hM1, agonist mode; 0% DMSO, 100% acetylcholine EC100. activation, % at 3 µM. hit rate 0.33% among 360,000. AID 588814, 2011;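 active = activation above the run's mean compound activation plus 3 SD, cut at about 16% in these data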;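 note: peak over basal fluorescence ratio within a 140 s kinetic read after compound addition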
Target sequence (P11229 whole entry, looked up): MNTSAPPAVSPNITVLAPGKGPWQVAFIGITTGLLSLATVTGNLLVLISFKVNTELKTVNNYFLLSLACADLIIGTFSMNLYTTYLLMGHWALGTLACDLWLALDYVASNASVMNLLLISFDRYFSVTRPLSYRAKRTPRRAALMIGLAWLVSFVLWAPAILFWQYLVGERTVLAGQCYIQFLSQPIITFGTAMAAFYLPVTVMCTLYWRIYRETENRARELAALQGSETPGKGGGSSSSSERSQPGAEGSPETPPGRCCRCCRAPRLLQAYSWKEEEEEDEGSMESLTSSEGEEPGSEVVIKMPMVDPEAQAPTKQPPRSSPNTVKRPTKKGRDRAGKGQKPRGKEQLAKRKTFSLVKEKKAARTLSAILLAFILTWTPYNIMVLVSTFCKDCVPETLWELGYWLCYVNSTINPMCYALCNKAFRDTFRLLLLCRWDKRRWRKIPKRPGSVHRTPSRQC
M1 PAM – human M1 muscarinic receptor positive allosteric modulators, primary screen, CHO-K1 cells, Fluo-8 calcium fluorescence, 1536-well; Muscarinic acetylcholine receptor M1 (Homo sapiens), P11229; CHO-K1 hM1, ACh EC20; 0% = ACh EC20, 100% = maximal ACh; activation, % at 3 µM; hit rate 0.088% among 360,000; in the data active = activation above about 19%, passing the limit was not always enough
M1 ag parental – counter-screen for M1 agonists: effect in parental CHO-K1 cells. Fluo-8 calcium fluorescence; scaled to maximal ATP response, vehicle zero. activation, % at 3 µM. hit rate 0.48% among 360,000; in the data active = activation above about 15%;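 note: untransfected CHO-K1 host cells lacking M1 receptor as counterscreen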
CHRM1 antagonist – human M1 muscarinic receptor antagonists, primary screen, CHO-K1 cells, Fluo-8 calcium fluorescence, 1536-well | AID 588852, 2011 | inhibition, % at 3 µM | CHO-K1 hM1, ACh EC80 antagonist | Muscarinic acetylcholine receptor M1 (Homo sapiens), P11229 | hit rate 1.3% among 360,000;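 active = percent inhibition above its own plate's cutoff, namely the mean of that plate's compound wells plus 3 SD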;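 note: peak over basal fluorescence ratio during 140 s after agonist addition; 0% = ACh EC80 plus DMSO and 100% = DMSO alone without agonist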
CHO-K1 Ca antag – nonselective inhibitor or artifact in parental CHO-K1 cells | inhibition, % at 3 µM | ATP-induced calcium, Fluo-8 fluorescence | hit rate 0.6% among 360,000 | AID 602250;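 active = inhibition above a per-plate cutoff, the plate's mean sample inhibition plus 3 SD, cut at about 24% in these data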;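 note: 0% = DMSO plus EC80 ATP and 100% = DMSO alone without ATP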
* marks the source's active call; other numbers are inactive results; . = no result shown.

SMILES | M1 PAM parental | CHRM1 agonist | M1 PAM | M1 ag parental | CHRM1 antagonist | CHO-K1 Ca antag
CCCC(=O)Nc1ccc(NC(=O)c2ccccc2Cl)nc1 | -6.5 | -1.6 | -9.1 | 0.3 | 22.0 | 23.7*
Fc1cccc(Nc2c3c(nc4ccccc24)CCC3)c1 | 4.3 | -8.5 | 6.5 | 3.6 | -12.3 | 0.2
Cc1ccc(OCC(=O)c2cc(C)n(CC(F)(F)F)c2C)c([N+](=O)[O-])n1 | -1.6 | 0.6 | 8.3 | 3.2 | -3.7 | -7.1
COc1ccccc1NC(=O)N1CCc2[nH]c3ccc(F)cc3c2C1 | 23.0 | 26.3* | -9.8 | 1.9 | -17.3 | -16.3
CCOC(=O)Cn1c(=O)oc2cc(S(=O)(=O)NC3CCCCC3)ccc21 | -3.3 | -1.5 | -20.2 | 0.8 | 32.0* | 16.0
O=C1/C(=C\c2cccc([N+](=O)[O-])c2O)SC(=S)N1Cc1ccccc1 | -20.5 | 0.3 | 8.2 | 0.6 | -7.5 | -8.8
CSc1ccc(CN2CCC(C)(Oc3cccc(C#N)c3)C2)cc1 (centres undefined) | 20.1 | -8.6 | -28.9 | 0.3 | 36.1* | -7.3
COc1ccc(CN(C)CCCn2cnc3c(OCc4ccccc4)ncnc32)cc1OC | 5.4 | -9.7 | 0.5 | 0.3 | -4.2 | -8.9
Cn1c(CNC(=O)CNC(=O)c2ccccc2)cc(=O)n(C)c1=O | -6.8 | -1.7 | -0.6 | -0.1 | -0.5 | -2.6
CC(C)=CCC[C@H](C)C[C@@H]1CC2=C(C(=O)OC(C)(C)O2)[C@H](c2ccc(Cl)cc2)O1 | -9.9 | -4.0 | -7.0 | -0.6 | -2.6 | -13.8
Cc1occc1C(=O)N1CCCC(Nc2ccc(F)c(F)c2)C1 (centres undefined) | 7.4 | -0.8 | 6.3 | 16.0* | -11.4 | 12.9
O=C(COC(=O)C1CCN(S(=O)(=O)c2ccc3c(c2)OCCO3)CC1)Nc1ccc(C(F)(F)F)cc1 | -15.6 | -3.4 | 7.6 | 1.6 | -0.6 | 24.4*
Nc1c(N(CCC2=CCCCC2)C(=O)COc2ccc(F)cc2Cl)c(=O)[nH]c(=O)n1Cc1ccccc1 | 3.0 | -1.0 | -4.4 | 0.2 | 10.8 | -10.3
Cc1cc(NC(=O)CCC(=O)N(CC(=O)NC2CCCC2)Cc2ccc(F)cc2)no1 | -0.2 | -4.2 | 0.0 | -0.1 | -0.2 | -1.1
CNC(=O)/C(C#N)=C/c1ccc(-c2ccccc2[N+](=O)[O-])o1 | -18.4 | -5.9 | 6.2 | 0.0 | 1.1 | 27.0*
CCCN1C(=O)/C(=C/c2c(NCCCOCC)nc3c(C)cccn3c2=O)SC1=S | 22.0 | 1.2 | 13.0 | 0.4 | -12.8 | -8.1
O=C(OCc1cc(=O)n2ccsc2n1)c1ccc(OC(F)F)cc1 | -12.7 | -5.3 | -2.3 | 0.8 | 6.7 | 12.2
Nc1nc(CN2CCC(Cc3ccccc3)CC2)nc(Nc2ccccc2)n1 | 1.9 | -4.7 | -15.2 | 0.6 | 31.4* | -1.7
CN(c1ccccc1)S(=O)(=O)c1ccc(NC(=O)c2ccccc2)cc1 | -8.7 | -3.2 | -8.9 | 2.1 | 12.8 | 7.9
Cc1cccc(OCCCCCn2ccnc2)c1 | 7.5 | 17.0* | -3.4 | 1.2 | 10.8 | -0.5
O=C(CCCCC(=O)NNC(=O)COc1ccccc1)NNC(=O)COc1ccccc1 | -8.1 | -2.0 | 9.7 | -0.2 | -6.0 | 2.1
CCC1NC(=O)c2cccnc2-n2c1nc1ccc(OC)cc1c2=O (centres undefined) | 19.0 | -4.0 | 2.4 | 0.5 | -9.1 | -6.2
Cc1cccc(NC(=O)C2CCN(S(=O)(=O)c3c(C)noc3/C=C/c3ccco3)CC2)n1 | 15.0 | -2.5 | -3.4 | 4.2 | 5.1 | -5.5
COc1ccccc1C1C(C#N)=C(N)Oc2cc(C)n(Cc3ccccn3)c(=O)c21 (centres undefined) | -4.5 | -3.3 | 10.5 | -0.3 | -4.8 | 15.7
COc1ccccc1CCNC(=O)C(=O)NCC1OCCN1C(=O)c1ccc(Cl)cc1 (centres undefined) | -29.4 | -2.7 | -3.2 | 4.4 | 10.1 | 10.3
SMILES | M1 PAM parental | CHRM1 agonist | M1 PAM | M1 ag parental | CHRM1 antagonist | CHO-K1 Ca antag
CN1c2ccccc2Oc2nnc(Cl)cc21 | -15.7 | -8.4 | -5.3 | -0.6 | 7.3 | 26.7*
O=C(CN1CCN(c2ccccn2)CC1)N1c2ccccc2Sc2ccc(C(F)(F)F)cc21 | 5.7 | -6.7 | -27.2 | 0.4 | 30.9* | 14.2
C[C@H](NC(=O)[C@@H]1CSC2c3ccccc3C(=O)N21)C(=O)NC1CCCC1 (some centres undefined) | -13.2 | -0.2 | -10.4 | 0.4 | 27.4* | 1.2
CCOc1ccccc1C(=O)NCC(=O)Nc1ccc(-c2ccccc2)cc1 | -2.0 | -0.1 | 8.7 | -0.2 | -13.2 | -8.0
COCCCNc1nc(N)c([N+](=O)[O-])c(NCc2ccccc2)n1 | 9.4 | 2.3 | -3.1 | 3.9 | 3.0 | -18.8
COc1cc(SC)ccc1C(=O)Nc1ccc2c(c1)OCCO2 | 19.7 | -6.0 | -6.1 | 16.7* | 7.0 | -9.6
CCOC(=O)C1(Cc2cccc(Cl)c2)CCCN(C(=O)CCN2CCCC2=O)C1 (centres undefined) | 1.1 | -1.1 | 0.6 | 0.6 | -1.0 | -3.4
CCN(CC)c1ccc(/C=C(/C#N)c2nc3ccccc3[nH]2)c(OC(C)C)c1 | -0.2 | 55.2* | -40.6 | 12.8 | 63.7* | 8.7
C=CCSc1nsc(NC(=O)Nc2ccc(F)cc2)n1 | 12.5 | 4.8 | -12.6 | 14.0 | 30.7* | 25.1*
CCN(CC(=O)Nc1ccc(OC)cc1)C(=O)Cc1coc2cc(C)c(C)cc12 | 11.3 | -5.2 | 10.5 | 3.9 | -7.2 | -16.0
S=C1NCCN1CC1CCN(CCC23CC4CC(CC(C4)C2)C3)CC1 | -10.6 | -11.3 | -30.8 | 0.4 | 85.3* | -6.7
Cc1c(C(=O)NN)[nH]c2ccc([N+](=O)[O-])cc12 | -5.1 | 1.1 | 3.7 | 25.8* | 1.1 | 7.7
CCC(C#CCN1CCOCC1)(CC)OCCC#N | 16.3 | -3.1 | 8.2 | 0.5 | -9.0 | -17.6
O=C(NN1C(=O)NC2(CCCCC2)C1=O)c1cccs1 | 7.0 | 0.9 | 8.7 | -0.4 | 3.1 | -6.4
Cc1occc1C(=O)N1CCC2(CCCN(Cc3ccc(F)c(F)c3)C2)C1 (centres undefined) | -6.8 | -6.6 | -24.0 | -0.5 | 65.4* | -4.2
Cc1ccc(C(=O)NCC(=O)N(C)Cc2ccccc2C)s1 | -16.5 | 5.2 | 13.1 | -0.3 | -15.7 | 17.2
COc1ccc(C(=O)OCC(=O)Nc2ccc(OC(F)F)cc2)c(OC)c1 | -6.4 | -4.7 | 2.5 | -0.2 | -2.5 | 24.9*
CCCn1nnnc1NCc1ccc(N2CCCC2)cc1 | 8.4 | -7.0 | -26.8 | 0.0 | 57.7* | -10.1
